# About 14,000 (4.5%) of roughly 310,000 compounds showed an effect of 50% or more. The effect is printed as a negative number. The entries come from a sample that favours strong results as a whole.
# Target: human ether-à-go-go-related gene (hERG) potassium channel (human, UniProt Q12809)
# Experiment: primary screen, population patch clamp on CHO cells stably expressing hERG; higher = less effect of the substance
# 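Note: peak tail current of the secondary pulse compared with the same well before compound.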
# Sequence of human ether-à-go-go-related gene (hERG) potassium channel (Q12809 whole entry, looked up): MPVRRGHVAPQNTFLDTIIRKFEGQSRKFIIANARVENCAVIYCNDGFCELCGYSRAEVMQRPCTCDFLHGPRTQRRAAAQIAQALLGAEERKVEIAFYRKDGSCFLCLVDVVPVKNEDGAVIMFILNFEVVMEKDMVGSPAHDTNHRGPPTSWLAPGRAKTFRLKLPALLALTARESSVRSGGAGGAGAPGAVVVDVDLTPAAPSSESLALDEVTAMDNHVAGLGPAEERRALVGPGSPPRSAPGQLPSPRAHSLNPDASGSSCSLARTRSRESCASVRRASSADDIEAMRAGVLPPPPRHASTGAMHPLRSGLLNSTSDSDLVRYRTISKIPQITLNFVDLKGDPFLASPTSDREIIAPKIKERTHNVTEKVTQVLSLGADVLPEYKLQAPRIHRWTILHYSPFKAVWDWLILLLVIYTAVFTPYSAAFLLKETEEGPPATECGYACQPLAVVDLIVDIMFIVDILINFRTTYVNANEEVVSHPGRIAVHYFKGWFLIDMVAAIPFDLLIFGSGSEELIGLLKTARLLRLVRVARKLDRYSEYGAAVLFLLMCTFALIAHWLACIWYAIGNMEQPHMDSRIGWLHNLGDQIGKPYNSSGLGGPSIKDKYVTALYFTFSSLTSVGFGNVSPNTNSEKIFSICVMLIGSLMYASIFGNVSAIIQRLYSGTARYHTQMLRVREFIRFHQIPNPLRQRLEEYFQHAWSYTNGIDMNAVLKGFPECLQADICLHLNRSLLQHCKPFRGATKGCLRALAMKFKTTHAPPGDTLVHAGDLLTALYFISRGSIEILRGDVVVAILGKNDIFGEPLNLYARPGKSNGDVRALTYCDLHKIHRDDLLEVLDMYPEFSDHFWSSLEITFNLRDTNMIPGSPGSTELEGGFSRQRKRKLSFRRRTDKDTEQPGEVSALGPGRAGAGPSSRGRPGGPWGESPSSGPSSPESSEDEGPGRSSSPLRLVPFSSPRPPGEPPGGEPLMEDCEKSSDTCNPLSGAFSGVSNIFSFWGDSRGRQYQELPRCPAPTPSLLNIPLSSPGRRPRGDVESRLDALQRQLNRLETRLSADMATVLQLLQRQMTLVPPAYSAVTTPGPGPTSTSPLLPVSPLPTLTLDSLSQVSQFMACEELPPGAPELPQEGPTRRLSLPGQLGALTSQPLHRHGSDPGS
row,Structure (SMILES),"hERG current change (%, negative = inhibition) at 10uM [%]"
1,CC1CCN(c2nc3c(c(=O)[nH]c(=O)n3C)n2Cc2ccccc2)CC1,7.99
2,Cc1csc(NC(=O)CCc2c(C)nc3cc(-c4ccc(Cl)cc4)nn3c2C)n1,-2.4
3,CC1CCCCN1C(=O)CCc1nnc(Cc2c[nH]c3ccccc23)o1 (centres unmarked),4.94
4,Cc1cc(Cl)c(OCCCSc2nc(C)cc(=O)[nH]2)c(Br)c1,-10.3
5,O=C(COc1ccc2ccccc2c1)N1CCN(C(=O)c2ccco2)CC1,-61.7
6,Cc1cccc(/C=N/NC(=O)C2CCCNC2=O)c1 (centres unmarked),19
7,COc1ccc(-n2ncc3c2CC(C)(C)CC3NC(=O)c2cnc(C)cn2)cc1 (centres unmarked),-4.41
8,O=C1c2cccc3cccc(c23)C(=O)N1CCN1CCN(CC(O)COc2ccc3ccccc3c2)CC1 (centres unmarked),-11.7
9,COc1cccc(NC(=S)N(CCCN2CCOCC2)Cc2cn(C)c3ccccc23)c1,-10.7
10,CCN1/C(=C2/SC(=S)N(C)C2=O)C=Cc2cc(C)ccc21,-1.96
11,CN1CCN(CC(O)COc2ccccc2)CC1 (centres unmarked),-0.905
12,c1ccc(C2Nc3cccc4cccc(c34)N2)cc1,14
13,COc1ccc(NC(=O)CN2CCN(S(=O)(=O)N3CCCCCC3)CC2)cc1,-71.7
14,CC(C)CCN1CCN(Cc2cc(F)ccc2-n2cccn2)CC1CCO (centres unmarked),-25.8
15,Cc1cc(C)nc(/N=C(\N)Nc2cc([N+](=O)[O-])ccc2C)n1,-49
16,O=C(OCc1ccc(Br)cc1)c1cccc(S(=O)(=O)N2CCCC2)c1,-6.47
17,COc1ccc(CNCCC(c2ccc(F)cc2)c2ccc(OC)cc2)cc1 (centres unmarked),-82.3
18,O=C(c1ccccc1)C(Nc1ccccn1)c1ccccc1 (centres unmarked),1.36
19,CCOC(=O)[C@@H]1[C@H]2COc3ccccc3[C@H]2N2C(=O)N(c3ccc(C)cc3)C(=O)[C@]12C,-1.42
20,CCC(C)N1C(=O)c2ccccc2C1C(=O)NC1CCCCCC1 (centres unmarked),4.45
21,CCOc1ccc(-n2c(N)c(C(=O)N3CCN(C)CC3)sc2=S)cc1,-51

row,Structure (SMILES),"hERG current change (%, negative = inhibition) at 10uM [%]"
1,COc1ccc(C2/C(=C(/O)c3ccc(C)cc3)C(=O)C(=O)N2C)cc1 (centres unmarked),-2.36
2,CN(C)N1C(=O)CC(C)(c2ccc([N+](=O)[O-])cc2)C1=O (centres unmarked),-0.575
3,COc1ccccc1NC(=S)N(c1ccccc1)C(C)C,6.18
4,O=S(=O)(c1ccc(Br)cc1)N1CCN=C1SCc1cccc(F)c1,8.08
5,O=c1cc(-c2ccccc2)[nH]n2cnnc12,12.6
6,O=C(c1ccc2nc[nH]c2c1)N1CCN(c2ncc(C(F)(F)F)cc2Cl)CC1,-53.6
7,CC(C)CNS(=O)(=O)c1ccc(CCC(=O)N2CCN(c3ccccc3)CC2)cc1,-91.3
8,O=C(N/N=C/c1ccc(Br)s1)c1cccc([N+](=O)[O-])c1,12.2
9,COc1ccc(C(=O)CCN2CCCC(C)C2)cc1.Cl (centres unmarked),-26.2
10,Cc1cc(C)cc(NC(=O)COC(=O)CCCC2=NS(=O)(=O)c3ccccc3N2)c1,-55.9
11,O=C(CSc1nnc(-c2ccc(O)cc2)n1Cc1ccccc1)NNC(=O)c1ccc(Br)cc1,-4.24
12,CCN(CC)c1nc2ccccc2c(N)c1-c1ccccc1.O=C(O)C(=O)O,-77
13,CN(c1ccccc1)S(=O)(=O)c1ccc(Cl)c(C(=O)NCCc2c[nH]c3ccccc23)c1,-15.8
14,CC(=O)N(C)c1ccc(NC(=O)c2cnn(C)c2)cc1,3.39
15,CCOc1ccccc1C(=O)Nc1ccsc1C(=O)OC,-0.813
16,CCOC(=O)CCCNc1ccc([N+](=O)[O-])cc1[N+](=O)[O-],-13.3
17,Cc1cc(C)cc(N(C(C)C(=O)N2CCCCC2)S(C)(=O)=O)c1 (centres unmarked),4.06
18,Nc1ccc2oc3ccc(N)cc3c(=O)c2c1,13.8
19,CCCCN(C)CCCNC(=O)c1cc(-c2cccs2)nc2ccccc12,-85.6
20,CC(C)NC[C@H](O)COc1ccc(CC(N)=O)cc1,12.8
21,COC(=O)c1cc2cc(OC)ccc2n1C,0.821

row,Structure (SMILES),"hERG current change (%, negative = inhibition) at 10uM [%]"
1,CN1C(=O)/C(=C/c2ccc(OCc3ccc(C(=O)O)cc3)c(Cl)c2)NC1=S,20.4
2,CCOC(=O)N1CCC(NC(=O)CSCc2nc(-c3ccccc3Cl)oc2C)CC1,-19.5
3,COC(=O)c1nc2nc(C)cc(=O)n2[nH]1,20.2
4,CCn1ccnc1[C@@H]1C[C@H]2CN(c3ccccc3OC)C(=O)[C@]23CCCN13,19.8
5,COc1cccc(NC(=S)N(CCCN2CCC(C)CC2)Cc2cccs2)c1,-59.2
6,CN(C)c1ccc(C(=O)c2ccccc2C(=O)O)c(O)c1,12.7
7,O=C(Nc1ccccc1C(=O)NCCCn1ccnc1)c1ccc(Cl)cc1Cl,-47.1
8,O=C(CSCc1ccc([N+](=O)[O-])cc1)N/N=C/c1cccnc1,-60.2
9,O=C1c2ccccc2C(=O)N1CCCCN(C(=O)c1cc2ccccc2oc1=O)c1ccc(F)cc1F,1.03
10,COCCOC(=O)C1=C(C)Nc2ncnn2C1c1ccco1 (centres unmarked),2.64
11,Cc1noc(/C=C/N(C)C)c1S(=O)(=O)N1CCc2ccccc21,-18.6
12,Cc1ccc(NC(=O)NCC2CCN(Cc3cccc(Cl)c3)CC2)cc1Cl,-19.7
13,O=C(NC1CCCCCC1)C(=S)NCc1ccccc1,5.94
14,Cc1ccc2c(c1)c1c3n2CCN(CC(N)=O)C3CCC1 (centres unmarked),25.6
15,Cc1ccc(NC(=O)[C@H](NC(=O)[C@@H]2Cc3ccccc3CN2)c2ccccc2)c(C)c1,-60.7
16,CC(C)Nc1cc(C(C)(C)C)nc2c(-c3ccccc3)cnn12,8.72
17,COc1ccc(C(=O)NCc2cccnc2)cc1,-1.7
18,CC1CCCCN1CC(=O)Nc1ccc2c(c1)OCO2.O=C(O)C(=O)O (centres unmarked),-20.1
19,Cc1cc(C(=O)N/N=C/c2c[nH]c3ccccc23)cs1,-8.33
20,O=C(CCCOc1ccc(Cl)cc1)Nc1cccc(C(=O)O)c1,13
21,CS(=O)(=O)c1ccc(NCCc2ccccn2)c([N+](=O)[O-])c1,-22.7

row,Structure (SMILES),"hERG current change (%, negative = inhibition) at 10uM [%]"
1,COC(=O)c1c(C(=O)OC)c2n(c1C)CCS2,3.54
2,COc1ccc(CN(C)C(=O)c2ccccc2Sc2ccccc2C#N)c(OC)c1,0.887
3,Cc1ncc(CN2CCC(CO)(CCOc3ccccc3)CC2)s1,-70.1
4,CC(C)[C@H](NC(=O)C1CCN(S(=O)(=O)c2ccccc2)CC1)C(=O)NCc1ccccc1,10.2
5,O=C1NC(=O)C(CCc2ccncc2)(Cc2ccc3c(c2)OCO3)C(=O)N1CCc1ccccc1 (centres unmarked),-32.5
6,Nc1nc(CN2CCN(C(=O)c3ccco3)CC2)nc(Nc2cccc(Cl)c2)n1,-78.6
7,COC(=O)C1=CN(c2ccc(Cl)cc2)C=C(C(=O)OC)C1c1ccc([N+](=O)[O-])cc1,16.2
8,CCSc1ccccc1C(=O)Nc1cccnc1,-5.83
9,COc1ccc(CCC(=O)NCCS(=O)(=O)N2CCN(c3ccccc3OC)CC2)cc1,-8.87
10,CSCCC(NC(=O)c1ccc([N+](=O)[O-])cc1Cl)C(=O)OCC(=O)NCC(F)(F)F (centres unmarked),-16.7
11,COc1ccc(NC(=O)CN2CCCCC2)cc1.O=C(O)C(=O)O,3.8
12,COc1ccc(OC)c(NC(=O)COC(=O)c2ccc(S(=O)(=O)N3CCOCC3)cc2)c1,-15.3
13,C[n+]1c(/C=C/c2ccc(O)cc2)ccc2ccccc21.[I-],-40.3
14,O=C1CC2(CCN(C(=O)C(=O)c3c[nH]c4ccccc34)CC2)Oc2ccccc21,-55.3
15,O=C(O)/C=C/C(=O)Nc1ccc(Oc2ncnc3cc(Cl)ccc23)nc1,18.4
16,Cc1cccnc1CN1CCN(Cc2nc(Cc3cccc(F)c3)no2)CC1,-29.5
17,CCOc1ccc(Nc2ncnc3c2cnn3C)cc1,-16.6
18,Cc1ccc(C2(c3noc(CN4CCOCC4)n3)CCCC2)cc1,17.3
19,CCOC(=O)C1=C(C)N=c2s/c(=C\c3ccc(OCC(=O)O)cc3)c(=O)n2C1c1ccccc1OC (centres unmarked),12.8
20,S=C(NCc1ccccc1)NCc1cccc(CNC(=S)NCc2ccccc2)c1,21.7
